Reference: PubChem BioAssay AID1159580 (chemical genetic matrix, 2015)
Values joined by “and” are separate entries in the source; they are usually repeats but may differ in a detail not shown here. Equal values may be shown once. The campaign covered roughly 5,500 compounds. About 2,000 (36%) were called active. Not shown: some 18% with an inconclusive outcome. No stated cut-off is given here; in the data, active means normalized growth mostly below about 0.91 (no sharp cut-off); inconclusive means no clear call, values can overlap the other calls; inactive means mostly above about 0.92. Some of the results follow.

Test: chemical genetic growth profiling, strain panel (AID 1159580);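 further: tested at 20 µM; growth read once vehicle control cultures reached saturation at 30 °C; 1 = growth at the plate median or of vehicle wells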
Conditions: S. cerevisiae deletion strains, growth OD

Measured: normalized growth

CC[N+](CC)(CC)CCOc1cccc(OCC[N+](CC)(CC)CC)c1OCC[N+](CC)(CC)CC
active: locus YDR392W, strain spt3, stronger effect = lower value 0.673
inactive: locus YAL013W, strain DEP1, stronger effect = lower value 1.01 | locus YAL021C, strain ccr4, stronger effect = lower value 1.02 | locus YAL026C, strain drs2, stronger effect = lower value 1.01 | locus YAL030W, strain snc1, stronger effect = lower value 1.02 | locus YAL040C, strain CLN3, stronger effect = lower value 1.01 | locus YBL061C, strain skt5, stronger effect = lower value 1.02 | locus YBR009C, strain hhf1, stronger effect = lower value 1 | locus YBR021W, strain FUR4, stronger effect = lower value 1.01 | locus YBR023C, strain chs3, stronger effect = lower value 1.02 | locus YBR171W, strain sec66, stronger effect = lower value 1.02 | locus YBR229C, strain ROT2, stronger effect = lower value 1.01 | locus YBR231C, strain swc5, stronger effect = lower value 0.958 | locus YBR279W, strain paf1, stronger effect = lower value 1.03 | locus YCL011C, strain gbp2, stronger effect = lower value 1.02 | locus YCL016C, strain dcc1, stronger effect = lower value 1.02 | locus YCL029C, strain bik1, stronger effect = lower value 1 | locus YCL061C, strain MRC1 (second series), stronger effect = lower value 0.999 | locus YCL061C, strain MRC1, stronger effect = lower value 1.01 | locus YCL069W, strain vba3, stronger effect = lower value 1.01 | locus YCR088W, strain abp1, stronger effect = lower value 1.02 | locus YDL005C, strain med2, stronger effect = lower value 1.03 | locus YDL035C, strain GPR1, stronger effect = lower value 1 | locus YDL040C, strain nat1, stronger effect = lower value 1.01 | locus YDL074C, strain BRE1, stronger effect = lower value 1.02 | locus YDL101C, strain DUN1, stronger effect = lower value 1.01 | locus YDL134C, strain PPH21, stronger effect = lower value 1 | locus YDL185W, strain tfp1, stronger effect = lower value 1.02 | locus YDL192W, strain arf1, stronger effect = lower value 1.01 | locus YDR001C, strain nth1, stronger effect = lower value 1.01 | locus YDR069C, strain doa4, stronger effect = lower value 0.999 | locus YDR101C, strain arx1, stronger effect = lower value 0.996 | locus YDR137W, strain rgp1, stronger effect = lower value 1.05 | locus YDR150W, strain NUM1, stronger effect = lower value 0.995 | locus YDR159W, strain sac3, stronger effect = lower value 0.965 | locus YDR162C, strain NBP2, stronger effect = lower value 1.01 | locus YDR195W, strain ref2 0.983 | locus YDR297W, strain sur2, stronger effect = lower value 1.01 | locus YDR318W, strain mcm21, stronger effect = lower value 1.01 | locus YDR334W, strain swr1, stronger effect = lower value 1.01 | locus YDR335W, strain msn5, stronger effect = lower value 1.01 | locus YDR363W, strain ESC2, stronger effect = lower value 1.02 | locus YDR388W, stronger effect = lower value 1.01 | locus YDR502C, strain sam2, stronger effect = lower value 1 | locus YEL003W, strain gim4, stronger effect = lower value 1.01 | locus YEL037C, strain rad23, stronger effect = lower value 1.01 | locus YEL061C, strain CIN8 (second series), stronger effect = lower value 1.01 | locus YEL061C, strain CIN8, stronger effect = lower value 1.01 | locus YER002W, strain NOP16, stronger effect = lower value 0.986 | locus YER015W, strain faa2, stronger effect = lower value 0.994 | locus YER016W, strain bim1, stronger effect = lower value 0.984 | locus YER110C, stronger effect = lower value 1.01 | locus YER111C, strain swi4, stronger effect = lower value 1.02 | locus YER155C, strain BEM2 (second series), stronger effect = lower value 0.914 | locus YER155C, strain BEM2, stronger effect = lower value 1.02 | locus YER167W, strain BCK2, stronger effect = lower value 1.01 | locus YFR010W, strain ubp6, stronger effect = lower value 1.01 | locus YGL078C, strain dbp3, stronger effect = lower value 1 | locus YGL086W, strain mad1, stronger effect = lower value 0.98 | locus YGL167C, strain pmr1, stronger effect = lower value 1.02 | locus YGL173C, strain kem1, stronger effect = lower value 1.01 | locus YGL227W, strain vid30, stronger effect = lower value 1.03 | locus YGL240W, strain doc1, stronger effect = lower value 0.994 | locus YGL248W, strain PDE1, stronger effect = lower value 1.01 | locus YGL253W, strain hxk2, stronger effect = lower value 1.01 | locus YGR135W, strain pre9, stronger effect = lower value 1.03 | locus YGR229C, strain SMI1, stronger effect = lower value 1.05 | locus YGR252W, strain gcn5, stronger effect = lower value 0.969 | locus YHR013C, strain ard1, stronger effect = lower value 1.02 | locus YHR027C, strain rpn1, stronger effect = lower value 1.01 | locus YHR030C, strain SLT2, stronger effect = lower value 1 and 1.01 | locus YHR079C, strain IRE1 (second series), stronger effect = lower value 1.02 | locus YHR079C, strain IRE1, stronger effect = lower value 1.03 | locus YHR094C, strain hxt1, stronger effect = lower value 1.01 | locus YHR129C, strain ARP1, stronger effect = lower value 1 | locus YHR142W, strain chs7, stronger effect = lower value 1.02 | locus YHR200W, strain rpn10, stronger effect = lower value 1.02 | locus YIL066C, strain RNR3, stronger effect = lower value 1.01 | locus YIL073C, strain SPO22, stronger effect = lower value 1.05 | locus YIL125W, strain kgd1, stronger effect = lower value 1.01 | locus YIR030C, strain dcg1, stronger effect = lower value 1.01 | locus YJL092W, strain hpr5, stronger effect = lower value 1.02 | locus YJL095W, strain BCK1 (second series), stronger effect = lower value 1.02 | locus YJL095W, strain BCK1, stronger effect = lower value 1.02 and 0.997 | locus YJL115W, strain asf1, stronger effect = lower value 1.02 | locus YJL129C, strain trk1, stronger effect = lower value 1.01 | locus YJL134W, strain LCB3, stronger effect = lower value 1.01 | locus YJL154C, strain vps35, stronger effect = lower value 1.01 | locus YJL164C, strain tpk1, stronger effect = lower value 1.03 | locus YJL166W, strain qcr8, stronger effect = lower value 1.03 | locus YJL168C, strain set2, stronger effect = lower value 1.01 | locus YJL187C, strain SWE1 (second series), stronger effect = lower value 1.01 | locus YJL187C, strain SWE1, stronger effect = lower value 1.02 | locus YJR043C, strain POL32, stronger effect = lower value 1.01
